target: COPS5 (UniProt Q92905); assay: log2 ratio of Biotin-Ahx-Ub-VS probe labelling (fragment/DMSO); higher = less target engagement (more negative = stronger competition), active = hit call of the paper (q ≤ 0.05, log2 ratio ≤ -1); details: compound concentration: 200 uM; treatment time: 3 h
Experimental: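 Competitive ABPP in HEK293T cell lysate. Lysates were treated with each chloroacetamide fragment at 200 µM for 3 h, then with Biotin-Ahx-Ub-VS (0.5 µM, 1 h), NeutrAvidin-enriched and analysed by diaPASEF LC-MS/MS. Protein LFQ was median-normalised; average log2 ratio is fragment/DMSO from an unpaired t-test (n=3 treated, n=44 DMSO). Hits: q ≤ 0.05, log2 ratio ≤ -1, unique peptides ≥ 2.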

COPS5, sequence (Q92905 whole entry, looked up, the tested form may be a part): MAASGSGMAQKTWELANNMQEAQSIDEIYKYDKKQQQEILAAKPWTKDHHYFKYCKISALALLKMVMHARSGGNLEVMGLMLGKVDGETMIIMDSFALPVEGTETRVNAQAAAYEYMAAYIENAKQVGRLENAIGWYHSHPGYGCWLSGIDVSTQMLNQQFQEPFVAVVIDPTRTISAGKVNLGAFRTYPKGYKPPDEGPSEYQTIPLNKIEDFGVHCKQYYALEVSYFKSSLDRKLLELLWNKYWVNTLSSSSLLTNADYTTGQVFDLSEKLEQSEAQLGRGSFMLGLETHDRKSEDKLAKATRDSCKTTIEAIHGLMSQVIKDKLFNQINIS

log2 ratio of Biotin-Ahx-Ub-VS probe labelling, inactive:
O=C(CCl)N1CCCC2CCCCC21 (configuration not stated) -0.175
O=C(CCl)NCc1ccc(N2CCOCC2)c(F)c1 -0.0355
O=C(CCl)N1CCc2ccccc2C(O)C1 (configuration not stated) 0.0553
CCN1C(=O)C2CN(C(=O)CCl)CCN2C1=O (configuration not stated) -0.0909
Cc1cccc(C(CNC(=O)CCl)N2CCOCC2)c1.Cl (configuration not stated) 0.0369
O=C(CCl)Nc1nc(-c2cccs2)cs1 0.0647
O=C(CCl)N1CCCCCC1c1ncon1 (configuration not stated) 0.187

Reference: the supplement of paper PMC11732987, “Enantioselective OTUD7B fragment discovery through chemoproteomics screening and high-throughput optimisation” (Communications Chemistry, 2025)
